# Assay results published in PubChem BioAssay.
# Results filed as inconclusive are left out. Active and inactive are the calls of the source. Rule as the data show it, unless noted: active = inhibition above about 80%; inactive = the rest.
# Legend:
# [1] = growth inhibition of DIPG glioma cells, dose response, cell-based, SU-DIPG-XIII, MIPE4.0, CellTiter-Glo, qHTS (AID 1347061; cut-off not given, nearly all actives have AC50 up to about 37 µM;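 also: cells exposed to compound for 48 hours before readout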); details: SU-DIPG-XIII viability, CellTiter-Glo ATP luminescence
# [2] = growth inhibition of DIPG glioma cells, dose response, cell-based, SU-DIPG-XIII, MIPE5.0, CellTiter-Glo, qHTS (AID 1347064; cut-off not given, nearly all actives have AC50 up to about 23 µM); details: SU-DIPG-XIII viability, CellTiter-Glo ATP luminescence
# [3] = viability loss in pontine glioma line – cell-based, SU-DIPG-XXV, MIPE5.0, CellTiter-Glo, qHTS, dose response (AID 1347065; cut-off not given, nearly all actives have AC50 up to about 26 µM;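 also: cells exposed to compound for 48 hours before ATP readout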); details: CellTiter-Glo ATP luminescence
# [4] = SU-DIPG-VI glioma cell viability, MIPE4.0 library, CellTiter-Glo luminescence, qHTS (AID 1347066; cut-off not given, nearly all actives have AC50 up to about 30 µM;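 also: cells exposed to compound for 48 hours before readout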); details: CellTiter-Glo ATP luminescence
# [5] = JHH-DIPG-1 glioma cell viability, MIPE5.0 library, CellTiter-Glo luminescence, qHTS (AID 1347067; cut-off not given, nearly all actives have AC50 up to about 26 µM;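 also: cells exposed to compound for 48 hours before readout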); details: JHH-DIPG-1 glioma viability, CellTiter-Glo ATP luminescence
# [6] = SU-DIPG-XXV glioma cell viability, MIPE5.0 library, qHTS (AID 1347068; cut-off not given, nearly all actives have IC50 up to about 30 µM;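 as to IC50: cells exposed to compound for 48 hours before viability readout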)
# [7] = growth inhibition of DIPG glioma cells, dose response, cell-based, JHH-DIPG-1, MIPE4.0, CellTiter-Glo, qHTS (AID 1347062; cut-off not given, nearly all actives have AC50 up to about 27 µM;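 as to AC50: cells exposed to compound for two days before readout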); details: JHH-DIPG-1 viability, CellTiter-Glo ATP luminescence
# [8] = growth inhibition of DIPG glioma cells, dose response, cell-based, SU-DIPG-IV, MIPE4.0, CellTiter-Glo, qHTS (AID 1347063; cut-off not given, nearly all actives have AC50 up to about 30 µM;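 also: compound exposure lasted 48 hours before the viability readout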); details: SU-DIPG-IV viability, CellTiter-Glo ATP luminescence
# [9] = LFS_MB_P medulloblastoma growth inhibition, cell-based, chromothripsis tumors, cisplatin or BGB combos (AID 1671449); details: LFS_MB_P medulloblastoma cells;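 also: cells exposed for 96 hours; 0% = vehicle DMSO and 100% = killing by high DMSO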
# [10] = HDN33 neuroblastoma growth inhibition, cell-based, chromothripsis tumors, cisplatin or BGB combos (AID 1671450); details: HDN33 neuroblastoma cells, stronger effect = higher value;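 also: cells exposed to compound for four days; 0% = vehicle DMSO and 100% = cell killing by high DMSO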
# [11] = ICB984 medulloblastoma cell growth inhibition, synergistic combos for chromothripsis tumors, cisplatin or BGB combos (AID 1671451; call rule not given here;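 also: cells exposed for 96 hours before readout; 0% = vehicle DMSO and 100% = killing by high DMSO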); details: ICB984 medulloblastoma cells, drug combinations, stronger effect = higher value
# [12] = LFS_MB_1R medulloblastoma cell growth inhibition, synergistic combos for chromothripsis tumors, cisplatin or BGB combos (AID 1671452); details: LFS_MB_1R medulloblastoma cells, stronger effect = higher value;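 also: cells exposed for 96 hours before readout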
# [13] = HTB85 osteosarcoma cell growth inhibition, synergistic combos for chromothripsis tumors, BGB or cisplatin IC20 combos (AID 1671453); details: HTB85 osteosarcoma cells, drug combinations, stronger effect = higher value;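 also: cells exposed for 96 hours before readout; 0% = vehicle DMSO and 100% = high DMSO killing control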
# [14] = CRL2098 osteosarcoma cell growth inhibition, synergistic combos for chromothripsis tumors, BGB or cisplatin IC20 combos (AID 1671454); details: CRL2098 osteosarcoma cells, drug combinations, stronger effect = higher value;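 also: cells exposed for 96 h before readout; 0% = vehicle DMSO and 100% = killing by high DMSO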
# [15] = HD-MB03 medulloblastoma cell growth inhibition, synergistic combos for chromothripsis tumors, BGB or cisplatin IC20 combos (AID 1671455; in the data active = inhibition above about 83%;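 also: 0% = vehicle DMSO and 100% = high DMSO as cytotoxic control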); details: HD-MB03 medulloblastoma cells, stronger effect = higher value
# [16] = UWB1.289 ovarian carcinoma cell growth inhibition, synergistic combos for chromothripsis tumors, BGB or cisplatin combos (AID 1671456); details: UWB1.289 ovarian carcinoma cells, stronger effect = higher value;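 also: cells exposed to compound for four days; 0% = vehicle DMSO and 100% = killing by high DMSO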
# [17] = LFS_MB_2R medulloblastoma cell growth inhibition, synergistic combos for chromothripsis tumors, cisplatin combos (AID 1671457); details: LFS_MB_2R medulloblastoma cells, stronger effect = higher value;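 also: cells exposed to compound for four days before readout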
# [18] = MDA-MB-436 breast carcinoma cell growth inhibition, synergistic combos for chromothripsis tumors, BGB or cisplatin combos (AID 1671458; call rule not given here;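 also: cells exposed for 96 hours; 0% = vehicle DMSO and 100% = killing by high DMSO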); details: MDA-MB-436 breast carcinoma growth inhibition, drug combinations, stronger effect = higher value
# [19] = UWB1.289_BRCA1 ovarian cancer growth, cell-based, BGB or cisplatin combinations (AID 1671459); details: UWB1.289 BRCA1 ovarian carcinoma, drug combinations, stronger effect = higher value
# [20] = human astrocyte viability loss, single and combined drugs, cytotoxicity control for chromothriptic childhood tumor combination screen, cell-based, BGB or cisplatin IC20 combos (AID 1671460); details: Human astrocytes, drug combinations, stronger effect = higher value;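 also: cells exposed to compounds for 96 hours before viability readout; 0% = vehicle and 100% = killing control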
# [21] = growth inhibition of BT084 medulloblastoma cells, cell-based, ICGC_MB145, cisplatin and BGB IC40 combos (AID 1671461); details: drug combinations, stronger effect = higher value;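 also: cells exposed to drugs for 96 hours; 0% = vehicle DMSO and 100% = high DMSO full killing control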
# [22] = growth inhibition of RCMB18 medulloblastoma cells, cell-based, cisplatin and BGB IC40 combos (AID 1671462); details: stronger effect = higher value;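 also: cells exposed to compound for four days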
# [23] = growth inhibition of CRL1545 osteosarcoma cells, cell-based, cisplatin and BGB IC20 combos (AID 1671464); details: stronger effect = higher value;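 also: cells exposed to compound for 96 hours before readout; 0% = vehicle DMSO and 100% = high DMSO killing control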
# [24] = measured here: combination with BGB IC40, at 0.05 µM
# [25] = measured here: with BGB IC20 combination, at 0.5 µM
# [26] = measured here: with cisplatin IC20 combination, at 0.5 µM
# [27] = measured here: combination with cisplatin, at 0.5 µM
# [28] = measured here: combination with cisplatin, at 5 µM
smiles,measurement,setting,value
CCOC(=O)Nc1ccc(NCc2ccc(F)cc2)cc1N,outcome,[1],inactive
same,outcome,[2],inactive
same,outcome,[3],inactive
same,outcome,[4],inactive
same,outcome,[5],inactive
same,outcome,[6],inactive
C[C@@H]1[C@H](O)[C@@H](C)C=CC=CCCC=CC=CC=CC=C[C@H](O[C@H]2O[C@@H](C)[C@H](O)[C@@H](N)[C@H]2O)CC2O[C@](O)(C[C@@H](O)[C@H](O)CC[C@@H](O)C[C@@H](O)C[C@@H](O)CC(=O)O[C@H]1C)C[C@H](O)[C@H]2C(=O)O,outcome,[1],inactive
same,outcome,[7],inactive
same,outcome,[8],inactive
same,outcome,[4],inactive
CC1(N2CCC(n3c([C@@H]4CCCNC4)nc4ccccc43)CC2)CCCCCCC1,outcome,[1],inactive
same,AC50,[7],14.8 µM (active)
same,IC50,[6],20.9 µM (active)
CO/C1=C/C(C)=C\[C@@H](C)[C@@H](O)[C@@H](C)C/C(C)=C\C=C/[C@H](OC)[C@@H]([C@@H](C)[C@@H](O)[C@H](C)[C@@]2(O)C[C@@H](O)[C@H](C)[C@@H](C(C)C)O2)OC1=O,AC50,[7],11.8 µM (active)
same,AC50,[8],9.35 µM (active)
same,AC50,[3],393 nM (active)
same,AC50,[4],3.72 µM (active)
same,AC50,[5],9.86 µM (active)
same,IC50,[6],0.0494 µM (active)
CNC(=O)c1ccc(N2C(=S)N(c3ccc(C#N)c(C(F)(F)F)c3)C(=O)C23CCC3)cc1F,outcome,[1],inactive
same,AC50,[7],10.5 µM (active)
same,AC50,[8],9.35 µM (active)
same,outcome,[4],inactive
same,outcome,[6],inactive
CC[C@@H]1[C@@H](C)O[C@@](O)([C@@H](C)[C@H](O)[C@H](C)[C@H]2OC(=O)/C=C/C=C/[C@H](C)[C@@H]([C@@H](C)[C@@H](O)[C@H](C)[C@@]3(O)C[C@@H](O[C@H]4C[C@H](O)[C@H](O)[C@H](C)O4)[C@H](CC)[C@@H](C)O3)OC(=O)/C=C/C=C/[C@@H]2C)C[C@H]1O[C@H]1C[C@H](O)[C@H](O)[C@H](C)O1,AC50,[7],0.59 µM (active)
same,AC50,[8],0.743 µM (active)
same,AC50,[4],0.469 µM (active)
O=C1CCC[C@@H]2[C@H]3CCCN4CCC[C@@H](CN12)[C@@H]34,outcome,[1],inactive
same,outcome,[7],inactive
same,outcome,[8],inactive
same,outcome,[4],inactive
same,inhibition,"[9]; at 0.5 µM, stronger effect = higher value",-20.9% (inactive)
same,inhibition,"[9]; measured here: combination with BGB IC20, at 0.005 µM",-26.5%
same,inhibition,"[9]; measured here: combination with BGB IC40, at 0.005 µM",-23%
same,inhibition,[9]; [24],-17%
same,inhibition,"[9]; measured here: combination with cisplatin, at 0.5 µM, stronger effect = higher value",-27.3%
same,inhibition,"[9]; measured here: combination with cisplatin, at 5 µM, stronger effect = higher value",64.5%
same,inhibition,"[10]; BGB combo, at 5 µM",59.7%
same,inhibition,[10]; at 0.5 µM,6.84% (inactive)
same,inhibition,"[10]; cisplatin combo, at 5 µM",52.4%
same,inhibition,[10]; [25],-9.69%
same,inhibition,[10]; [26],11.1%
same,inhibition,"[10]; single agent, at 5 µM",48.2%
same,inhibition,"[11]; BGB IC20 combo, at 0.005 µM",5.19%
same,inhibition,"[11]; BGB IC40 combo, at 0.005 µM",0.771%
same,inhibition,"[11]; BGB IC40 combo, at 0.05 µM",63.2%
same,inhibition,[11]; at 0.5 µM,-0.41% (inactive)
same,inhibition,"[11]; cisplatin combo, at 0.05 µM",61.6%
same,inhibition,"[11]; cisplatin combo, at 0.5 µM",2.95%
same,inhibition,"[11]; cisplatin combo, at 5 µM",-10%
same,inhibition,"[11]; measured here: 5 uM single agent, at 5 µM",1.92%
same,inhibition,[12]; at 0.5 µM,12.9% (inactive)
same,inhibition,[12]; [24],-3.79%
same,inhibition,[12]; [27],12.5%
same,inhibition,[12]; [28],79.4%
same,inhibition,[13]; at 0.5 µM,0.28% (inactive)
same,inhibition,"[13]; measured here: with BGB IC20, at 0.5 µM",0.562%
same,inhibition,"[13]; measured here: with BGB IC20, at 5 µM",39.5%
same,inhibition,"[13]; measured here: with cisplatin IC20, at 0.5 µM",-4.39%
same,inhibition,"[13]; measured here: with cisplatin IC20, at 5 µM",33.8%
same,inhibition,"[13]; single agent, at 5 µM",15.4%
same,inhibition,[14]; at 0.5 µM,11.9% (inactive)
same,inhibition,"[14]; measured here: combination with BGB at IC20, at 0.5 µM",-8.11%
same,inhibition,"[14]; measured here: combination with cisplatin at IC20, at 0.5 µM",39.2%
same,inhibition,[15]; at 0.5 µM,2.42% (inactive)
same,inhibition,"[15]; measured here: combo with BGB at IC20, at 0.5 µM",3.91%
same,inhibition,"[15]; measured here: combo with cisplatin at IC20, at 0.5 µM",-1.67%
same,inhibition,[16]; at 0.5 µM,2.22% (inactive)
same,inhibition,"[16]; measured here: inhibition with BGB combination, at 0.05 µM",4.13%
same,inhibition,"[16]; measured here: inhibition with cisplatin combination, at 0.05 µM",1.55%
same,inhibition,[17]; at 0.5 µM,0.58% (inactive)
same,inhibition,[17]; [27],8.66%
same,inhibition,[17]; [28],60.9%
same,inhibition,[18]; at 0.5 µM,-3.03% (inactive)
same,inhibition,"[18]; measured here: BGB combination, at 0.5 µM",-5.75%
same,inhibition,"[18]; measured here: BGB combination, at 5 µM",1.19%
same,inhibition,"[18]; measured here: cisplatin combination, at 0.5 µM",-10.4%
same,inhibition,"[18]; measured here: cisplatin combination, at 5 µM",1.01%
same,inhibition,"[19]; BGB combination, concentration series, at 5 µM",24%
same,inhibition,[19]; at 0.5 µM,2.45% (inactive)
same,inhibition,"[19]; cisplatin combination, concentration series, at 5 µM",16.1%
same,inhibition,[20]; at 0.5 µM,2.72% (inactive)
same,inhibition,"[20]; measured here: combo with BGB IC20, at 0.5 µM",3.13%
same,inhibition,"[20]; measured here: combo with cisplatin IC20, at 0.5 µM",4.87%
same,inhibition,[21]; at 0.5 µM,3.62% (inactive)
same,inhibition,"[21]; cisplatin combination, at 0.5 µM",3.61%
same,inhibition,"[21]; cisplatin combination, at 5 µM",62.6%
same,inhibition,"[21]; measured here: BGB IC40 combination 0.05 uM, at 0.05 µM",-11%
same,inhibition,"[21]; single agent, at 5 µM",75.7%
same,inhibition,[22]; at 0.5 µM,-5.51% (inactive)
same,inhibition,"[22]; cisplatin combo, at 5 µM",33.7%
same,inhibition,"[22]; measured here: BGB IC40 combination, at 0.05 µM",-15.6%
same,inhibition,[22]; [27],-27.9%
same,inhibition,"[22]; single agent, at 5 µM",31.3%
same,inhibition,[23]; at 0.5 µM,8.42% (inactive)
same,inhibition,[23]; [25],-16.4%
same,inhibition,[23]; [26],19.6%
same,inhibition,"[23]; single agent, at 0.05 µM",-32.9%
same,inhibition,"[23]; single agent, at 5 µM",-58%
